Test results: the supplement of paper PMC12494721
Counter-ions that a name gives are not always drawn.

Columns and labels:
Details in all cases: incubation time: 27 h, anaerobic, 37 °C;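 for the amine columns active = adjusted P below 0.05 in both replicates with a change the same way and a mean fold change under 0.8 or over 1.25; inactive = the rest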
[1] = test system: Clostridium sporogenes DSM 1664; assay: growth (OD595) fold change vs plate DMSO controls (fold change (ratio)); higher = more growth
How it was run: (§1)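 The measure reported is growth, taken as fold change against the median of DMSO controls on the same plate. Anaerobic mGAM cultures in 96-well plates (27 h, 37 °C) were read at 595 nm, blank-subtracted, corrected for compound background using 20 µM compound solutions in water, and multiplied by a calibration factor of 5 to give OD. Any fold change above 1.5 became NA, and 2 biological replicates were averaged.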

Escherichia coli IAI1 [2] = assay: as above
How it was run: as §1

[3] = test system: Klebsiella aerogenes DSM 30053; assay: as above
How it was run: as §1

[4] = test system: Ruminococcus gnavus DSM 108212; assay: as above
How it was run: as §1

[5] = test system: Klebsiella aerogenes DSM 30053; assay: fold change of Histamine concentration vs plate DMSO controls (fold change (ratio)); higher = more amine produced, active = hit call of the paper (significant change in both replicates, either direction)
How it was run: (§2)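 Amine values are fold changes relative to DMSO-only wells on the same plate. They derive from 27 h, 37 °C anaerobic mGAM cultures of four gut bacterial strains in 80 µL wells, dosed at 20 µM final, or 50 µM final for sweeteners. Extraction of the whole culture, LC–triple-quadrupole MS in dynamic MRM mode, external calibration curves and within-batch drift correction were used, with 2 biological replicates averaged.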

[6] = test system: Clostridium sporogenes DSM 1664; assay: fold change of Tryptamine concentration vs plate DMSO controls (fold change (ratio)); higher = more amine produced, active = hit call of the paper (significant change in both replicates, either direction)
How it was run: as §2

[7] = test system: Ruminococcus gnavus DSM 108212; assay: as above
How it was run: as §2

Escherichia coli IAI1 [8] = assay: fold change of Putrescine concentration vs plate DMSO controls (fold change (ratio)); higher = more amine produced, active = hit call of the paper (significant change in both replicates, either direction)
How it was run: as §2

[9] = test system: Klebsiella aerogenes DSM 30053; assay: as above
How it was run: as §2

Escherichia coli IAI1 [10] = assay: fold change of Cadaverine concentration vs plate DMSO controls (fold change (ratio)); higher = more amine produced, active = hit call of the paper (significant change in both replicates, either direction)
How it was run: as §2

[11] = test system: Klebsiella aerogenes DSM 30053; assay: as above
How it was run: as §2

[12] = test system: Ruminococcus gnavus DSM 108212; assay: fold change of 2-Phenylethylamine concentration vs plate DMSO controls (fold change (ratio)); higher = more amine produced, active = hit call of the paper (significant change in both replicates, either direction)
How it was run: as §2

Row | SMILES | growth [1] | growth (Escherichia coli IAI1 [2]) | growth [3] | growth [4] | fold change of Histamine concentration [5] | fold change of Tryptamine concentration [6] | fold change of Tryptamine concentration [7] | fold change of Putrescine concentration (Escherichia coli IAI1 [8]) | fold change of Putrescine concentration [9] | fold change of Cadaverine concentration (Escherichia coli IAI1 [10]) | fold change of Cadaverine concentration [11] | fold change of 2-Phenylethylamine concentration [12]
1 | COc1cccc2c1C(=O)c1c(O)c3c(c(O)c1C2=O)C[C@@](O)(C(=O)CO)C[C@@H]3O[C@H]1C[C@H](N)[C@@H](O)[C@H](C)O1 [Epirubicin hydrochloride] (20 µM) | 0.607 | 0.0185 | 0 | 0.386 | 1.01 (inactive) | 0.953 (inactive) | 0.966 (inactive) | 1.07 (inactive) | 0.998 (inactive) | 1.04 (inactive) | 1.02 (inactive) | 0.934 (inactive)
2 | CC(NN)c1ccccc1 (stereo not drawn) [Mebanazine] (20 µM) | 1.11 | 1 | 0.988 | 0.887 | 1.04 (inactive) | 1.04 (inactive) | 0.985 (inactive) | 0.997 (inactive) | 1.03 (inactive) | 0.986 (inactive) | 0.998 (inactive) | 0.916 (inactive)
3 | OCCN1CCN(CCCN2c3ccccc3Sc3ccc(Cl)cc32)CC1 [Perphenazine] (20 µM) | 1.05 | 0.856 | 0.838 | 0.94 | 1.07 (inactive) | 0.999 (inactive) | 0.897 (inactive) | 1.02 (inactive) | 1.02 (inactive) | 1.01 (inactive) | 0.999 (inactive) | 0.892 (inactive)
4 | CC1(C)[C@@H](O[C@H]2O[C@H](C(=O)O)[C@@H](O)[C@H](O)[C@H]2O[C@@H]2O[C@H](C(=O)O)[C@@H](O)[C@H](O)[C@H]2O)CC[C@]2(C)[C@H]3C(=O)C=C4[C@@H]5C[C@@](C)(C(=O)O)CC[C@]5(C)CC[C@@]4(C)[C@]3(C)CC[C@@H]12 [Glycyrrhizic acid] (50 µM) | 0.971 | 0.995 | 1.07 | 1.07 | 0.865 (inactive) | 0.966 (inactive) | 1.05 (inactive) | 1.02 (inactive) | 0.992 (inactive) | 1.05 (inactive) | 1.03 (inactive) | 1.1 (inactive)
5 | CCCC1O[C@@H]2C[C@H]3[C@@H]4CCC5=CC(=O)C=C[C@]5(C)[C@H]4[C@@H](O)C[C@]3(C)[C@]2(C(=O)CO)O1 (stereo partly drawn) [Budesonide] (20 µM) | 1.13 | 0.993 | 0.997 | 1.08 | 1.06 (inactive) | 0.934 (inactive) | 0.998 (inactive) | 1.02 (inactive) | 1.01 (inactive) | 1.02 (inactive) | 0.994 (inactive) | 0.984 (inactive)
6 | CC(C)c1cc2c(cc1S(=O)(=O)O)[C@@]1(C)CCC[C@@](C)(C(=O)O)[C@@H]1CC2 [Ecabet sodium] (20 µM) | 1.16 | 1 | 1.01 | 0.982 | 0.974 (inactive) | 0.972 (inactive) | 1.01 (inactive) | 0.955 (inactive) | 1 (inactive) | 1.01 (inactive) | 0.991 (inactive) | 0.995 (inactive)
7 | O=c1cc(-c2ccc(O)c(O)c2)oc2cc(O)cc(O)c12 [Luteolin] (20 µM) | 0.877 | 0.977 | 0.977 | 1.11 | 0.969 (inactive) | 0.776 (inactive) | 0.985 (inactive) | 1.07 (inactive) | 0.991 (inactive) | 1.03 (inactive) | 1.02 (inactive) | 1.08 (inactive)
8 | CO[C@@H]1[C@@H](OC(N)=O)[C@@H](O)[C@H](Oc2ccc3c(O)c(NC(=O)c4ccc(O)c(CC=C(C)C)c4)c(=O)oc3c2C)OC1(C)C [Novobiocin sodium salt] (20 µM) | 1.07 | 0.922 | 0.747 | 0.338 | 0.858 (inactive) | 0.754 (inactive) | 0.176 (active) | 1.18 (inactive) | 0.986 (inactive) | 1.04 (inactive) | 1 (inactive) | 0.208 (active)
9 | Cc1cc(C(C)(C)C)c(O)c(C)c1CC1=NCCN1 [Oxymetazoline hydrochloride] (20 µM) | 0.934 | 1.02 | 0.987 | 0.978 | 0.947 (inactive) | 1.03 (inactive) | 1.01 (inactive) | 0.983 (inactive) | 0.958 (inactive) | 0.968 (inactive) | 1.01 (inactive) | 0.996 (inactive)
10 | CCCCC[C@H](O)/C=C/[C@H]1[C@H](O)CC(=O)[C@@H]1CCCCCCC(=O)O [Alprostadil] (20 µM) | 1.02 | 0.977 | 1.01 | 1.01 | 1.08 (inactive) | 0.957 (inactive) | 0.987 (inactive) | 1.05 (inactive) | 1.01 (inactive) | 1.01 (inactive) | 0.997 (inactive) | 0.985 (inactive)
11 | O=C(CCCCC(=O)Nc1c(I)cc(I)c(C(=O)O)c1I)Nc1c(I)cc(I)c(C(=O)O)c1I [Iodipamide] (20 µM) | 0.854 | 1.01 | 0.982 | 0.98 | 1.04 (inactive) | 1.02 (inactive) | 0.925 (inactive) | 1.13 (inactive) | 1.02 (inactive) | 1.01 (inactive) | 0.989 (inactive) | 0.892 (inactive)
12 | CN1C(C(=O)Nc2ccccn2)=C(O)c2ccccc2S1(=O)=O [Piroxicam] (20 µM) | 1.07 | 1.03 | 1.02 | 1.05 | 0.953 (inactive) | 1.09 (inactive) | 0.99 (inactive) | 1.03 (inactive) | 0.99 (inactive) | 1.02 (inactive) | 1.04 (inactive) | 0.999 (inactive)
13 | CC[C@@H]1C(=O)OC[C@@H]1Cc1cncn1C [Pilocarpine nitrate] (20 µM) | 1.03 | 1 | 0.987 | 0.556 | 0.95 (inactive) | 0.955 (inactive) | 1.01 (inactive) | 1.02 (inactive) | 1.01 (inactive) | 1.04 (inactive) | 0.993 (inactive) | 0.965 (inactive)
14 | CC(C)(C)NC[C@H](O)COc1nsnc1N1CCOCC1 [Timolol maleate salt] (20 µM) | 1 | 1.03 | 1.02 | 1.01 | 1.04 (inactive) | 1.03 (inactive) | 0.991 (inactive) | 1.12 (inactive) | 1.01 (inactive) | 1.02 (inactive) | 1 (inactive) | 0.997 (inactive)
15 | CCOC(=O)N1CCC(=C2c3ccc(Cl)cc3CCc3cccnc32)CC1 [Loratadine] (20 µM) | 1.04 | 1.01 | 1.04 | 0.87 | 0.98 (inactive) | 1.18 (inactive) | 0.864 (inactive) | 1.02 (inactive) | 0.999 (inactive) | 1.05 (inactive) | 1 (inactive) | 0.808 (inactive)
16 | NCCNCCNCCNCCN [Tetraethylenepentamine pentahydrochloride] (20 µM) | 1 | 1.1 | 1.02 | 0.923 | 1 (inactive) | 1.03 (inactive) | 0.952 (inactive) | 1.07 (inactive) | 0.994 (inactive) | 0.955 (inactive) | 0.994 (inactive) | 0.967 (inactive)
17 | OCCOCCN1CCN(C2=Nc3ccccc3Sc3ccccc32)CC1 [Quetiapine hemifumarate] (20 µM) | 0.966 | 1.13 | 1.07 | 0.982 | 0.894 (inactive) | 1 (inactive) | 1.01 (inactive) | 1.09 (inactive) | 0.978 (inactive) | 0.892 (inactive) | 1.03 (inactive) | 0.991 (inactive)
18 | CN1CCN2c3ccccc3Cc3ccccc3C2C1 (stereo not drawn) [Mianserine hydrochloride] (20 µM) | 0.914 | 0.996 | 0.995 | 0.931 | 0.916 (inactive) | 0.952 (inactive) | 0.998 (inactive) | 1.02 (inactive) | 0.98 (inactive) | 0.999 (inactive) | 0.999 (inactive) | 1.03 (inactive)
19 | CC(Oc1c(Cl)cccc1Cl)C1=NCCN1 (stereo not drawn) [Lofexidine] (20 µM) | 1.07 | 1.09 | 1.06 | 1.04 | 0.922 (inactive) | 0.975 (inactive) | 1.03 (inactive) | 1.04 (inactive) | 0.993 (inactive) | 1.01 (inactive) | 1.01 (inactive) | 1.01 (inactive)
20 | COC(=O)CCc1ccc(OCC(O)CNC(C)C)cc1 (stereo not drawn) [Esmolol hydrochloride] (20 µM) | 0.978 | 0.87 | 0.987 | 0.947 | 0.88 (inactive) | 0.972 (inactive) | 1.1 (inactive) | 0.959 (inactive) | 0.988 (inactive) | 1.09 (inactive) | 1.02 (inactive) | 1.07 (inactive)
21 | CN[C@@H]1[C@@H](O)[C@@H](O[C@@H]2[C@@H](O)[C@H](O[C@H]3OC(CN)=CC[C@H]3N)[C@@H](N)C[C@H]2N)OC[C@]1(C)O [Sisomicin sulfate] (20 µM) | 0.97 | 0.99 | 0.992 | 0.942 | 0.971 (inactive) | 0.984 (inactive) | 1.02 (inactive) | 1 (inactive) | 0.998 (inactive) | 0.996 (inactive) | 1 (inactive) | 1.04 (inactive)
22 | Nc1ccn([C@@H]2O[C@H](CO)[C@@H](O)[C@@H]2O)c(=O)n1 [Cytarabine] (20 µM) | 0.956 | 1.03 | 1.03 | 0.571 | 0.975 (inactive) | 0.967 (inactive) | 0.63 (active) | 0.953 (inactive) | 1.02 (inactive) | 1.32 (active) | 1.01 (inactive) | 0.69 (active)
23 | CC(=O)[C@H]1CC[C@H]2[C@@H]3CC=C4C[C@@H](O)CC[C@]4(C)[C@H]3CC[C@]12C [Pregnenolone] (20 µM) | 1.1 | 1.07 | 1 | 0.993 | 1.06 (inactive) | 1.04 (inactive) | 0.998 (inactive) | 1.03 (inactive) | 1.02 (inactive) | 0.968 (inactive) | 0.994 (inactive) | 1 (inactive)
24 | NC(N)=Nc1nc(CSCCN/C=N/S(=O)(=O)c2ccc(Br)cc2)cs1 [Ebrotidine] (20 µM) | 1.02 | 1.02 | 0.989 | 1.02 | 1.03 (inactive) | 0.91 (inactive) | 0.836 (inactive) | 0.974 (inactive) | 0.991 (inactive) | 1.06 (inactive) | 1.01 (inactive) | 0.887 (inactive)
